Screens from PubChem.
Shown is part of a subset that was picked to be rich in hits.
TbREL1 inh – TbREL1 RNA ligase inhibitors, primary screen, biochemical, FRET fluorescence; RNA-editing ligase 1, mitochondrial (Trypanosoma brucei brucei), P86926; TbREL1 RNA ligation; inhibition, % at 9.66 µM; 0.49% of 89,000 active; AID 1117264, 2014;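 active = inhibition above the mean inhibition across all screened compounds plus 3 SD, cut at about 11% in these data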
Target sequence (P86926 whole entry, looked up): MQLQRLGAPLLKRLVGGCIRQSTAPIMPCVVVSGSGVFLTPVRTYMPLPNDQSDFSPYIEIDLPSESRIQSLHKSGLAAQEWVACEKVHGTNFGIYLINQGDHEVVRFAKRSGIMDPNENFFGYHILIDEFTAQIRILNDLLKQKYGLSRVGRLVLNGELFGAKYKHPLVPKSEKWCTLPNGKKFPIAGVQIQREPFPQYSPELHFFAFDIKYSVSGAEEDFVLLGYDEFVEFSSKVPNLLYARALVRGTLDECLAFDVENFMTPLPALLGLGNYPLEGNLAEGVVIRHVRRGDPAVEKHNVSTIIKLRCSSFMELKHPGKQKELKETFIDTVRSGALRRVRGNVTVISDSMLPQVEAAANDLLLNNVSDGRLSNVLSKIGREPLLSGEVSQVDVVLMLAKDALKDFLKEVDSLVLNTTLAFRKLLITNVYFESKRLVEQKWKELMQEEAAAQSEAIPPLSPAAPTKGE
TbREL1 confirm – TbREL1 RNA ligase inhibitors, confirmation, biochemical, FRET fluorescence, triplicate; shares compounds with TbREL1 inh; TbREL1 RNA ligation; inhibition, % at 9.66 µM; 37% of 390 active; AID 1117282, 2014;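 active = mean inhibition across replicates above a set limit taken from the earlier primary screen, cut at about 11% in these data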
Large screens that a line does not name were inactive (follow-up assays come after a bar, where shown).

COc1ccc(-c2nnc(SCC(=O)NN=C(C)c3cccc4ccccc34)n2-c2ccccc2)cc1	none
O=c1c2cc3cc4c(cc3nc2ncn1Cc1cccnc1)OCO4	none
O=C(CSc1nc2ccccc2n1CCc1ccccc1)c1ccc(O)c(O)c1	none
C[C@H]1[C@H](NC(=O)c2cccc(Cl)c2)CC[C@@]23CCCN2C(=O)CCC[C@@H]13	none
COc1cc(F)c(S(=O)(=O)N2CCCN(S(=O)(=O)c3cccc(N)c3)CC2)c(F)c1	none
COC(=O)[C@]12C[C@H](CC(=O)NCc3cccc(C(F)(F)F)c3)C(=O)N(CCc3ccc(OC)c(OC)c3)C1=C[C@H](C1CCCC1)O[C@@H]2C	none
COc1ccc(C[C@H]2CN3C(=NC[C@@H]3Cc3ccc(O)cc3)N2CCNC(=O)c2ccc(C)c(Br)c2)cc1	none
O=C(N[C@H]1CC[C@@H]2SC[C@@H](C(=O)O)N2C1=O)OCC1c2ccccc2-c2ccccc21	none
Clc1ccc(OCCNCCc2ccccc2)cc1	none
CCC[C@H]1[C@@H](NC(=O)c2cccc(C)c2)CC[C@@]23CCCN2C(=O)CCC[C@@H]13	none
COC(=O)[C@H](C)NC(=O)[C@@H]1CC=C[C@@H]2CCN(CCc3ccccc3)C(=O)[C@@H]21	none
C#CCOCCOCCOCCNc1nc(N2CCN(C(=O)[C@H]([C@@H](C)CC)n3cc([C@@H](N)CC(C)C)nn3)CC2)nc(N2CCN(C(=O)[C@H]([C@@H](C)CC)n3cc([C@@H](N)CC(C)C)nn3)CC2)n1	TbREL1 inh 11 | TbREL1 confirm inactive
Cc1ccccc1CC(=O)N1CCC(n2nnc3ncccc32)CC1	none
NC(=O)c1ccc2nc(NC(=O)c3ccc(N)cc3)sc2c1	none
COc1ccc(CN2C(=O)c3cccnc3C2Nc2cc(Cl)ccc2OC)cc1 (stereo not given)	TbREL1 inh 32 | TbREL1 confirm 41
Nc1cccc(-c2nc3ccc(N)cc3s2)c1	none
COc1ccc(C(CCNCc2ccc(OC(C)C)cc2)c2ccccc2OC)cc1 (stereo not given)	TbREL1 inh 15 | TbREL1 confirm 19
C#CCOCCOCCOCCNc1nc(N2CCN(C(=O)[C@H]([C@@H](C)CC)n3cc([C@@H](N)CC(C)C)nn3)CC2)nc(N2CCN(C(=O)[C@H](Cc3ccc(O)cc3)n3cc([C@@H](N)CC(C)C)nn3)CC2)n1	none
COc1cc(-n2c(C)nc3cc(C(=O)N4CCN(C(C)=O)CC4)ccc32)cc(OC)c1OC	none
NC(=O)c1c(N)[nH]c(C(=O)c2ccccc2)c1-c1ccccc1C(F)(F)F	none
O=C(O)c1ccnc(C(=O)O)c1	TbREL1 inh 12.6 | TbREL1 confirm 15.6
O=C(COC(=O)c1ccc(Sc2ncn[nH]2)c([N+](=O)[O-])c1)Nc1ccc(Cl)c(Cl)c1	none
C=CCn1c(Cc2cccs2)nnc1SCC(=O)Nc1ccc2c(c1)OCO2	none
COc1ccc(CC(N)c2csc(Nc3ccc(C(C)=O)cc3)n2)cc1 (stereo not given)	none
Cc1ccc(-c2nc(C3CCCN(S(=O)(=O)c4cccs4)C3)no2)cc1 (stereo not given)	none
